Results taken from PubChem BioAssay AID1259412 (Laboratorio de Genomica e Expressao (LGE), UNICAMP, 2018).
Calls of active or inactive are those of the source. The rule behind the calls is not given here.

System: alternative oxidase (AOX)
Assay: AOX inhibitors, oxygen consumption, profiling panel (AID 1259412)
Conditions: AOX-dependent respiration, at 500 µM, stronger effect = lower value

| Compound | O2 uptake (% of control) |
| --- | --- |
| O=C(Nc1cccc(C(F)(F)F)c1)c1cccc(F)c1 | 13.8% (active) |
| N#Cc1cccc(C(=O)Nc2cccc(Br)c2)c1 | 21.3% (active) |
| O=C(Nc1cccc(I)c1)c1cccc(I)c1 | 25.1% (active) |
| O=C(Nc1cccc(I)c1)c1cccc(Cl)c1 | 13.2% (active) |
| O=C(Nc1cccc(NC(=O)c2ccccc2)c1)c1ccccc1 | 44% (active) |
| COc1cc(NC(=O)c2cccc(F)c2)cc(OC)c1OC | 98.7% (inactive) |
| COc1cccc(C(=O)Nc2ccccc2)c1 | 57.1% (active) |
| COc1cccc(C(=O)Nc2cccc(Br)c2)c1 | 27.5% (active) |
| O=C(Nc1cccc(F)c1)c1cccc(Cl)c1 | 34.1% (active) |
| O=C(Nc1cccc([N+](=O)[O-])c1)c1cccc(Cl)c1 | 22.3% (active) |
| O=C(Nc1cccc(C(F)(F)F)c1)c1ccccc1 | 16.8% (active) |
| N#Cc1cccc(C(=O)Nc2ccc(N3CCOCC3)cc2)c1 | 90.5% (inactive) |
| Nc1cccc(S(=O)(=O)c2cccc(NC(=O)c3ccccc3)c2)c1 | 98.2% (inactive) |
| N#Cc1cccc(C(=O)Nc2cccc(Cl)c2)c1 | 27.6% (active) |
| COc1cc(NC(=O)c2cccc(Br)c2)cc(OC)c1OC | 63.6% (active) |
| O=C(Nc1cccc(Cl)c1)c1ccccc1 | 21.5% (active) |
| N#Cc1cccc(C(=O)Nc2cccc([N+](=O)[O-])c2)c1 | 98.7% |
| Cc1cccc(C(=O)Nc2cccc(Br)c2)c1 | 18.6% (active) |
| O=C(Nc1cccc(C(F)(F)F)c1)c1cccc(I)c1 | 17.5% (active) |

| Compound | O2 uptake (% of control) |
| --- | --- |
| O=C(Nc1cccc(F)c1)c1ccccc1 | 43.6% (active) |
| O=C(Nc1cccc(F)c1)c1cccc(Br)c1 | 28.7% (active) |
| Cc1cccc(C(=O)Nc2ccccc2)c1 | 42.3% (active) |
| O=C(NCc1ccc2c(c1)OCO2)c1cccc(Br)c1 | 24.4% (active) |
| O=C(Nc1cccc(NC(=O)c2cccc(Cl)c2)c1)c1cccc(Cl)c1 | 49.2% (active) |
| Cc1cccc(C(=O)Nc2ccc(N3CCOCC3)cc2)c1 | 84.8% (inactive) |
| NC(=O)c1ccccc1NC(=O)c1ccccc1I | 84.5% (inactive) |
| COc1cccc(C(=O)Nc2cccc(F)c2)c1 | 44.5% (active) |
| O=C(Nc1cccc(F)c1)c1cccc(I)c1 | 23.7% (active) |
| O=C(Nc1ccc(N2CCOCC2)cc1)c1cccc(Br)c1 | 85% (active) |
| N#Cc1cccc(C(=O)Nc2ccccc2)c1 | 69.6% (active) |
| O=C(Nc1cccc(NC(=O)c2cccc(I)c2)c1)c1cccc(I)c1 | 89% (active) |
| COc1cccc(C(=O)Nc2cccc(OCc3ccccc3)c2)c1 | 79% (active) |
| Cc1cccc(C(=O)Nc2ccccc2C(N)=O)c1 | 60.2% (active) |
| O=C(Nc1ccccc1)c1cccc(I)c1 | 21.9% (active) |
| NC(=O)c1ccccc1NC(=O)c1cccc(Br)c1 | 36.9% (active) |
| COc1cc(NC(=O)c2cccc(C#N)c2)cc(OC)c1OC | 91.5% (inactive) |
| O=C(Nc1cccc(C(F)(F)F)c1)c1cccc(Cl)c1 | 15.8% (active) |
| COc1cccc(C(=O)Nc2ccc(N3CCOCC3)cc2)c1 | 92.3% |
